# According to the supplement of paper PMC9135407:
# “And” between values parts separate entries of the source, which are not always exact repeats. Equal entries are not always repeated. Structures can show the parent of a compound that is named as a salt. About 620 (11%) of roughly 5,800 compounds showed activity. Only a selection was taken, and actives are over-represented in it overall. A number with no mark means an inactive call.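 How the source made its calls: active = score above a cut-off or among the top three wells of a plate; in these data no inactive exceeds 0.85.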
# System: primary human hepatic stellate cells (donor 1)
# Assay: scaled lipid accumulation score (0 = DMSO-like, 1 = nortriptyline-like); higher = stronger HSC inactivation (lipid re-accumulation), active = hit call of the paper
# Conditions: 48 h
# Method: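 Primary lipid accumulation screen in primary human hepatic stellate cell myofibroblasts (donor 1, passage 8) in 384-well plates. 100 nL of library compound was pin-transferred into 30 µL medium in duplicate, and cells were treated for 48 h. The 'Scaled' score combines distance from plate baseline, toxicity and reproducibility penalties, and is normalised to nortriptyline (positive) and DMSO (negative) controls on each plate. A hit is defined as scaled >0.85 or among the top 3 wells per plate.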
# [1] = library stock concentration: 1 mM
# [2] = library stock concentration: 10 mM
# [3] = library stock concentration: 9.7 mM
# [4] = library stock concentration: 80 uM
# [5] = library stock concentration: 400 uM
# [6] = library stock concentration: 2 mM
# [7] = library stock concentration: 3.33 mM
compound,measurement,setting,value
CN[C@@H]1C[C@H]2O[C@@](C)([C@@H]1OC)n1c3ccccc3c3c4c(c5c6ccccc6n2c5c31)C(=O)NC4 [staurosporine],scaled lipid accumulation score,library stock concentration: 10.7 mM,0.643
COC(=O)[C@@]1(O)C[C@H]2O[C@]1(C)n1c3ccccc3c3c4c(c5c6ccccc6n2c5c31)C(=O)NC4,scaled lipid accumulation score,library stock concentration: 1.1 mM,0.142
CN[C@@H]1C[C@H]2O[C@@](C)([C@@H]1OC)n1c3ccccc3c3c4c(c5c6ccccc6n2c5c31)C(=O)NC4 [Staurosporine],scaled lipid accumulation score,[1],0.546 (active)
COC(=O)N1CCN(C(=O)Cc2ccc(Cl)c(Cl)c2)C(CN2CCCC2)C1.O=C(O)/C=C/C(=O)O (stereo unspecified),scaled lipid accumulation score,[2],0.902 (active)
COC(=O)N1CCN(C(=O)Cc2ccc(Cl)c(Cl)c2)C(CN2CCCC2)C1 (stereo unspecified),scaled lipid accumulation score,[2],0.05
O=C(Cc1ccc(Cl)c(Cl)c1)N1CCCCC1CN1CCCC1 (stereo unspecified),scaled lipid accumulation score,[2],0.581 and 0.566
CO[C@H]1CC=C2CCN3CCC4=C(CC(=O)OC4)[C@]23C1 [Dihydro-beta-erythroidine hydrobromide],scaled lipid accumulation score,[2],≤ -0.07
"COc1ccc2c(c1OC)C(=O)OC2C1c2cc3c(cc2CCN1C)OCO3 (single isomer, unassigned; (+)) [(+)-Hydrastine]",scaled lipid accumulation score,[2],≤ -0.07
CCCCC/C=C\C/C=C\C/C=C\C/C=C\CCCC(=O)Nc1cccc([N+](=O)[O-])c1 [Arachidonoyl m-Nitroaniline],scaled lipid accumulation score,[1],≤ 0
CN(C)C(=O)C(CCN1CCC(O)(c2ccc(Cl)cc2)CC1)(c1ccccc1)c1ccccc1.Cl,scaled lipid accumulation score,[3],1.02 (active)
CN(C)C(=O)C(CCN1CCC(O)(c2ccc(Cl)cc2)CC1)(c1ccccc1)c1ccccc1.Cl [Loperamide hydrochloride],scaled lipid accumulation score,[2],1.46 (active)
CCOC(=O)C1(c2ccccc2)CCN(CCC(C#N)(c2ccccc2)c2ccccc2)CC1,scaled lipid accumulation score,[2],≤ 0
O=C(N[C@H]1CN2CCC1CC2)c1cc2ccoc2cn1,scaled lipid accumulation score,[2],≤ -0.055
Cl[C@H]1[C@H](Cl)[C@@H](Cl)[C@@H](Cl)[C@H](Cl)[C@H]1Cl [Lindane],scaled lipid accumulation score,library stock concentration: 6.9 mM,≤ -0.001
same,scaled lipid accumulation score,[2],≤ 0
OC[C@@H](O)[C@H]1O[C@@H]2O[C@H](C(Cl)(Cl)Cl)O[C@@H]2[C@H]1O,scaled lipid accumulation score,[2],≤ 0
CN(C)NC(=O)CCC(=O)O [Daminozide],scaled lipid accumulation score,[4],≤ 0
same,scaled lipid accumulation score,[5],≤ 0
same,scaled lipid accumulation score,[6],≤ 0
same,scaled lipid accumulation score,[2],≤ 0
"CC[C@@H](C(=O)[C@@H](C)[C@@H](O)[C@H](C)[C@@H]1O[C@@H]([C@@H](CC)C(=O)O)CC[C@@H]1C)[C@H]1O[C@]2(C=C[C@@H](O)[C@]3(CC[C@@](C)([C@H]4CC[C@](O)(CC)[C@H](C)O4)O3)O2)[C@H](C)C[C@@H]1C [Salinomycin, sodium]",scaled lipid accumulation score,[2],0.422
Clc1ccc(C2=CCCC3CCC2N3)cn1 (stereo unspecified) [UB 165 fumarate],scaled lipid accumulation score,[2],0.039
NC1=NC(=O)C(c2ccccc2)O1 (stereo unspecified) [Pemoline],scaled lipid accumulation score,[2],≤ 0
C=C(C)[C@@H]1[C@H]2OC(=O)[C@@H]1[C@]1(O)C[C@H]3OC34C(=O)O[C@H]2[C@@]41C.CC(C)(O)[C@@H]1[C@H]2OC(=O)[C@@H]1[C@]1(O)C[C@H]3OC34C(=O)O[C@H]2[C@@]41C (stereo partly specified) [Picrotoxin],scaled lipid accumulation score,[2],≤ -0.055
O=C1C=C2C(=CCOC2O)O1 (stereo unspecified) [Patulin],scaled lipid accumulation score,[2],1.21 (active)
C[C@H](N)Cn1ccc2cc(F)c(Cl)cc21.O=C(O)/C=C/C(=O)O [Ro 60-0175 fumarate],scaled lipid accumulation score,[2],0.953 (active)
O=C[C@H](Cl)[C@@H](O)[C@H](O)[C@H](O)CO [2-Chloro-2-deoxy-D-glucose],scaled lipid accumulation score,[2],≤ -0.07
CCN1C[C@]2(COC)CC[C@H](O)[C@]34C1[C@@](O)([C@@H](OC)[C@H]23)[C@@]1(O)C[C@H](OC)[C@H]2C[C@@H]4[C@@H]1[C@H]2OC [Delsoline],scaled lipid accumulation score,,≤ 0
"CN(N=O)c1ccc(O)c(O)c1 [Me-3,4-dephostatin]",scaled lipid accumulation score,[2],≤ -0.055
Br.Br.N=C(NCc1ccc(Cl)cc1)SCCCc1c[nH]cn1 [Clobenpropit dihydrobromide],scaled lipid accumulation score,[2],1.53 (active)
N=C(NCc1ccc(Cl)cc1)SCCCc1c[nH]cn1 [Clobenpropit],scaled lipid accumulation score,[2],0.903 (active)
Clc1ccc(C2CC3CCC2N3)cn1 (stereo unspecified),scaled lipid accumulation score,library stock concentration: 24 mM,≤ -0.012
C1=C2CCCN[C@H]2[C@@H]2C[C@H]1[C@H]1CCCCN1C2 [Aloperine],scaled lipid accumulation score,[7],0.028
same,scaled lipid accumulation score,[2],0.068
COc1cc(C=Cc2ccc(OC)c(O)c2)cc(OC)c1,scaled lipid accumulation score,[1],0.176
Clc1ccc(N2CC3CCC(C2)N3)nn1,scaled lipid accumulation score,[2],≤ -0.07
"C[N+]1(C)[C@@H]2CC(OC(=O)[C@H](CO)c3ccccc3)C[C@H]1[C@@H]1O[C@@H]12 (single isomer, unassigned; (-)) [(-)-Scopolamine methyl nitrate]",scaled lipid accumulation score,[2],≤ 0
CC(=O)O[C@H]1CC[C@@]2(C)C(=CC[C@@H]3[C@@H]2CC[C@]2(C)C(=O)CC[C@@H]32)C1 [Dehydroisoandosterone 3-acetate],scaled lipid accumulation score,,≤ 0
CCN(CC)CCO[C@H]1CC[C@@]2(C)C(=CC[C@@H]3[C@@H]2CC[C@]2(C)C(=O)CC[C@@H]32)C1,scaled lipid accumulation score,[1],0.116
CC(=O)O[C@H]1CC[C@@]2(C)C(=CC[C@@H]3[C@@H]2CC[C@]2(C)C(=O)CC[C@@H]32)C1 [Prasterone acetate],scaled lipid accumulation score,[2],0.103
CCN(CC)CCO[C@H]1CC[C@@]2(C)C(=CC[C@@H]3[C@@H]2CC[C@]2(C)C(=O)CC[C@@H]32)C1.Cl,scaled lipid accumulation score,[2],1.39 (active)
CC(C)NC(C)Cc1ccc(I)cc1 (stereo unspecified) [Iofetamine hydrochloride],scaled lipid accumulation score,[2],0.757
COP(=S)(OC)Oc1ccc(SC)c(C)c1,scaled lipid accumulation score,[2],≤ 0
CO[C@H](C)[C@](O)(C(=O)OCC1=CCN2CC[C@H](O)[C@@H]12)C(C)C [Heliotrine],scaled lipid accumulation score,,≤ 0
CO/C1=C\C(C)=C\[C@@H](C)[C@@H](O)[C@@H](C)C/C(C)=C/C=C/[C@H](OC)[C@@H]([C@@H](C)[C@@H](O)[C@H](C)[C@@]2(O)C[C@@H](O)[C@H](C)[C@@H](C(C)C)O2)OC1=O [Bafilomycin A1],scaled lipid accumulation score,library stock concentration: 800 uM,1.08 (active)
CCCN(CCC)C1CCc2cccc(O)c2C1 (stereo unspecified) [8-Hydroxy-DPAT hydrobromide],scaled lipid accumulation score,[2],0.055
CCCN(CCC)C1CCc2cccc(O)c2C1 (stereo unspecified),scaled lipid accumulation score,[2],≤ -0.07
O=C(O)CCC(CP(=O)(O)O)C(=O)O (stereo unspecified) [PMPA (NAALADase inhibitor)],scaled lipid accumulation score,[2],≤ -0.006
CCCCC/C=C\C/C=C\C/C=C\C/C=C\CCCC(=O)NCCCC(=O)O [N-Arachidonoyl-.gamma.-Aminobutyric Acid],scaled lipid accumulation score,[1],0.032
CCN1C[C@]2(COC)CC[C@H](OC)[C@]34C5C[C@@H]6[C@@H](OC)C[C@@]7(OCO[C@@]7(C13)[C@@H](O)C24)C5[C@H]6OC (stereo partly specified) [Delcorine],scaled lipid accumulation score,,≤ 0
CN(C)C(=S)SSC(=S)N(C)C [Thiram] [listing 1 of 2 here],scaled lipid accumulation score,[2],0.163
CN(C)C(=S)SSC(=S)N(C)C [Thiram] [listing 2 of 2 here],scaled lipid accumulation score,library stock concentration: 8.3 mM,0.965 (active)
"Ic1ccccc1CNC1C2CCN(CC2)C1C(c1ccccc1)c1ccccc1 [L-703,606 oxalate salt hydrate]",scaled lipid accumulation score,[2],0.063
CN1CCC(c2ccc(F)cc2)C(COc2ccc3c(c2)OCO3)C1 (stereo unspecified),scaled lipid accumulation score,[3],0.664
CCCCCC(/C=C/C=O)OO (stereo unspecified) [4-hydroperoxy 2-Nonenal],scaled lipid accumulation score,[1],0.019
O=C1NC(=O)c2c1c1c3ccccc3n3c1c1c2c2ccccc2n1C1CCC3O1,scaled lipid accumulation score,[2],1.3 (active)
O=C1NC(=O)c2c1c1c3ccccc3n3c1c1c2c2ccccc2n1[C@H]1CC[C@@H]3O1,scaled lipid accumulation score,[7],0.338
"COC(=O)[C@]1(O)C[C@@H]2O[C@@]1(C)n1c3ccccc3c3c4c(c5c6ccccc6n2c5c31)C(=O)NC4 [K-252a, Nocardiopsis sp.]",scaled lipid accumulation score,[7],0.362
Cc1sc2c(c1C)C(c1ccc(Cl)cc1)=N[C@H](CC(=O)OC(C)(C)C)c1nnc(C)n1-2,scaled lipid accumulation score,[4],≤ 0
same,scaled lipid accumulation score,[5],≤ 0
same,scaled lipid accumulation score,[6],≤ 0
same,scaled lipid accumulation score,[2],≤ 0
CC[C@@]1(O)C[C@H](O[C@H]2C[C@H](N(C)C)[C@H](O)[C@H](C)O2)c2c(cc3c(c2O)C(=O)c2c(O)ccc(O)c2C3=O)[C@H]1C(=O)OC [Pyrromycin],scaled lipid accumulation score,[2],≤ 0
C[C@@H]1O[C@@H](O[C@H]2C[C@@H](O)[C@]3(CO)[C@@H]4C(CC[C@]3(O)C2)[C@@]2(O)CC[C@H](C3COC(=O)C3)[C@@]2(C)C[C@H]4O)[C@H](O)[C@H](O)[C@H]1O (stereo partly specified) [Dihydroouabain],scaled lipid accumulation score,[2],0.964 (active)
C[C@@H]1O[C@@H](O[C@H]2C[C@@H](O)[C@]3(CO)[C@H]4[C@H](O)C[C@]5(C)[C@@H](C6=CC(=O)OC6)CC[C@]5(O)[C@@H]4CC[C@]3(O)C2)[C@H](O)[C@H](O)[C@H]1O [Ouabain] [listing 1 of 2 here],scaled lipid accumulation score,library stock concentration: 8.6 mM,0.734
C[C@@H]1O[C@@H](O[C@@H]2C=C3CC[C@@H]4[C@H](CC[C@]5(C)[C@@H](c6ccc(=O)oc6)CC[C@]45O)[C@@]3(C)CC2)[C@H](O)[C@H](O)[C@H]1O [Proscillaridin A],scaled lipid accumulation score,,0.768
C[C@@H]1O[C@@H](O[C@H]2C[C@@H](O)[C@]3(CO)[C@H]4[C@H](O)C[C@]5(C)[C@@H](C6=CC(=O)OC6)CC[C@]5(O)[C@@H]4CC[C@]3(O)C2)[C@H](O)[C@H](O)[C@H]1O [Ouabain] [listing 2 of 2 here],scaled lipid accumulation score,[2],1.13 (active)
C[C@@H]1O[C@@H](O[C@H]2C[C@@H](O)[C@]3(CO)C4C(CC[C@]3(O)C2)[C@@]2(O)CC[C@H](C3=CC(=O)OC3)[C@@]2(C)C[C@H]4O)[C@H](O)[C@H](O)[C@H]1O (stereo partly specified) [Ouabain],scaled lipid accumulation score,[2],0.993 (active)
C[C@@H]1O[C@@H](O[C@@H]2C[C@@H](O)[C@]3(CO)[C@H]4[C@H](O)C[C@]5(C)[C@@H](C6=CC(=O)OC6)CC[C@]5(O)[C@@H]4CC[C@]3(O)C2)[C@H](O)[C@H](O)[C@H]1O [Ouabain],scaled lipid accumulation score,[2],1 (active)
C[C@@H]1CC[C@@]2(OC1)O[C@H]1C[C@H]3[C@@H]4CC=C5C[C@@H](O[C@@H]6O[C@H](CO)[C@@H](O[C@@H]7O[C@@H](C)[C@H](O)[C@@H](O)[C@H]7O)[C@H](O)[C@H]6O[C@@H]6O[C@@H](C)[C@H](O)[C@@H](O)[C@H]6O)CC[C@]5(C)[C@H]4CC[C@]3(C)[C@H]1[C@@H]2C [Dioscin],scaled lipid accumulation score,[7],0.577
same,scaled lipid accumulation score,[2],0.255
